“And” between values parts separate entries of the source, which are not always exact repeats. Identical values can stand only once. A structure can be active in one record and inactive in another. The source made the active and inactive calls. Unless noted, the rule behind the calls is not given here.
Columns and labels:
[1] = test system: Wnt5a (protein binding on small-molecule microarray); assay: small molecules binding Wnt5a protein – biophysical, small-molecule microarray, 635/667 nm fluorescence, primary screen (AID 1142); settings: 635 nm fluorescence, higher = more signal;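 note: fluorescence read at 667 nm with signal to noise per printed feature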
[2] = ATP-based viability of Huh7 replicon cells – cell-based, CellTiter-Glo luminescence, basal, 48 h, cytotoxicity control for HCV replication inhibitor project, primary screen (AID 1143); settings: higher = more signal, called active from +8 up or from −8 down;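 note: Huh7 hepatoma cells carrying a hepatitis C replication reporter with no stimulus; test concentration not given here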
[3] = Pseudomonas biofilm growth suppression – PAO1 strain, BacTiter-Glo luminescence, LB-PBS, primary screen (AID 1144); settings: P. aeruginosa PAO1 biofilm, 12 h, higher = more signal
[4] = basal CRE-LacZ reporter activity in PC12 – cell-based, unstimulated, primary screen (AID 1145); settings: no forskolin, luminescence, 4.5 h, higher = more signal, called active from +8 up or from −8 down
[5] = forskolin-driven CRE-LacZ activity in PC12 – cell-based, CRE-LacZ reporter, forskolin-stimulated, primary screen (AID 1146); settings: luminescence, 4.5 h, higher = more signal, called active from +8 up or from −8 down;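 note: PC12 cells with 6xCRE LacZ reporter stimulated by forskolin 10 µM; beta-galactosidase reporter signal reflecting CREB driven transcription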
[6] = molecular target: Streptavidin (Streptomyces avidinii) (UniProt P22629); assay: compounds binding control protein streptavidin – biophysical, small-molecule microarray, 635/667 nm fluorescence, artefact control for SMM compound annotation, primary screen (AID 1147); settings: higher = more signal;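 note: signal reflects streptavidin binding to arrayed compounds as a control protein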
Streptavidin (Streptomyces avidinii), sequence (P22629 whole entry, looked up): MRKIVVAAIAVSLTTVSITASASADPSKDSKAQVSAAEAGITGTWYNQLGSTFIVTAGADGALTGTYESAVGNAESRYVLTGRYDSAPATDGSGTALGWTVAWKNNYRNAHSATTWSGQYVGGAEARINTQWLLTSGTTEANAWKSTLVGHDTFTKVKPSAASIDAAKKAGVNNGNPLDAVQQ

[7] = probe aInhba binding on compound microarray – biochemical, small-molecule microarray, 635/667 nm fluorescence, primary screen (AID 1148); settings: higher = more signal;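 note: score merges 667nm spot fluorescence with signal-to-noise for antibody binding to printed compounds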
Torsin-1A (Homo sapiens) [8] = molecular target: Torsin-1A (Homo sapiens) (UniProt O14656); assay: TOR1A wild-type binding on microarray – cell lysate, small-molecule microarray, lysate, 635/667 nm, primary screen (AID 1149); settings: COS7 hTOR1A-WT lysate, 635 nm fluorescence, higher = more signal
Torsin-1A (Homo sapiens), sequence (O14656 whole entry, looked up): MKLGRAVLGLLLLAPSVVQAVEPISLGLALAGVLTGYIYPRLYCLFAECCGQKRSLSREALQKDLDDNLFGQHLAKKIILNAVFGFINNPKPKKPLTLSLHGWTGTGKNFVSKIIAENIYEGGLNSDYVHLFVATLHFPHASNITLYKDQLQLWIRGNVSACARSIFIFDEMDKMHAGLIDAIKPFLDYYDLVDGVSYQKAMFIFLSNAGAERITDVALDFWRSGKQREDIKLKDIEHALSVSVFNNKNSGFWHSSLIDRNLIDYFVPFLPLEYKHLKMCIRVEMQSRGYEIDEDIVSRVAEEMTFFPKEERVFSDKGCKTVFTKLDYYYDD

Torsin-1A (Homo sapiens) [9] = molecular target: Torsin-1A (Homo sapiens) (UniProt O14656); assay: torsin A mutant lysate binding on microarrays – cell lysate, small-molecule microarray, COS7 lysate, 635/667 nm fluorescence, primary screen (AID 1150); settings: COS7 hTOR1A mutant lysate, 635 nm fluorescence, higher = more signal;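 note: score pools 667 nm emission and signal to noise measuring lysate protein binding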
[10] = test system: Sonic hedgehog protein (Shh); assay: Sonic hedgehog microarray binding compounds – biochemical, small-molecule microarray, 635/667 nm fluorescence, primary screen (AID 1151); settings: 635 nm fluorescence, higher = more signal;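 note: Shh protein binding to compounds spotted on small-molecule microarray slides; score combines spot fluorescence intensity with signal-to-noise across triplicate slides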

Row | Compound | composite z-score [1] | z-score [2] | z-score [3] | z-score [4] | z-score [5] | composite z-score [6] | composite z-score [7] | composite z-score (Torsin-1A (Homo sapiens) [8]) | composite z-score (Torsin-1A (Homo sapiens) [9]) | composite z-score [10]
1 | C=CCN(Cc1ccccc1)C(=O)C1N(CCOCCO)C(=O)C2C(C(=O)O)C3C=CC21O3 (centres undefined) | -0.0792 and -1.24 | -2.27 (inactive) and 0.247 (inactive) | -0.0168 (inactive) | -0.484 (inactive) and -0.753 (inactive) | -0.347 (inactive) and -0.736 (inactive) | -1.36 and -1.24 | -0.282 and -0.0645 | -2.62 and -3.49 | -1.89 and -3.16 | -1.64 and -2
2 | CCOC(=O)[C@@H]1CC2O[C@]23C[C@@H]1C(=O)N1CCC[C@@H]1[C@H]3O[Si](C)(C)C(C)(C)C (some centres undefined) | 0.187 and -0.0017 | -1.17 (inactive) and 0.553 (inactive) | -0.377 (inactive) and 0.487 (inactive) | -1.23 (inactive) and -0.414 (inactive) | -0.217 (inactive) and 1.42 (inactive) | -0.468 and -0.0735 | -0.105 and 0.651 | -0.36 and -0.384 | -0.855 and -0.032 | 0.361 and 1.05
3 | C=CCN(CCCC)C(=O)C(c1cccs1)N(C(=O)/C=C\C(=O)O)c1c(Cl)cccc1CO (centres undefined) | -1.57 and -1.27 | 0.665 (inactive) and 0.504 (inactive) | -0.428 (inactive) and 0.0609 (inactive) | -0.761 (inactive) and 0.329 (inactive) | 0.325 (inactive) and -0.167 (inactive) | -1.55 and -0.309 | -0.38 and -0.186 | -4.75 and -2.7 | -3.62 and -2.89 | -1.48 and -1.63
4 | C=C[C@@H](C)[C@H](O)c1ccc(O)c2ccccc12 | -0.419 and -0.647 | -2.11 (inactive) and 0.366 (inactive) | -0.14 (inactive) and -0.671 (inactive) | 0.441 (inactive) and -0.272 (inactive) | -0.349 (inactive) and 0.556 (inactive) | -0.984 and -0.766 | -0.224 and -0.233 | -0.595 and -0.309 | -0.518 and -0.45 | 1.96 and 0.17
5 | COC(=O)[C@@]1(Cc2ccccc2)[C@H]2c3cc(C(=O)N(C)C)n(Cc4ccc(C)c(F)c4F)c3C[C@H]2CN1C(=O)c1ccccc1 | 0.0409 and 1.51 | -4.98 (inactive) and -3.53 (inactive) | -0.796 (inactive) and 0.655 (inactive) | 31.5 (active) and 0.972 (inactive) | 202 (active) and 0.38 (inactive) | 0.367 and 1.93 | 0.122 and 0.787 | 0.399 and 0.7 | 0.272 and 0.365 | -0.678 and -0.165
6 | C=CCN(C(=O)C1N(c2c(Cl)cccc2CO)C(=O)C2C(C(=O)O)C3C=CC21O3)c1ccc(OC)cc1 (centres undefined) | -0.898 and -0.782 | -0.443 (inactive) and -0.172 (inactive) | -0.927 (inactive) and -0.513 (inactive) | -0.623 (inactive) and 0.0645 (inactive) | -0.297 (inactive) and -0.684 (inactive) | -1 and -1.55 | -0.874 and -0.379 | -2.69 and -1.75 | -1.94 and -1.61 | -1.22 and -0.893
7 | C=CCN(C(=O)C1N(c2c(Cl)cccc2CO)C(=O)C2C(C(=O)O)C3C=CC21O3)C(C)(C)C (centres undefined) | -0.948 and -0.619 | -0.488 (inactive) and 0.0489 (inactive) | -0.774 (inactive) and -0.443 (inactive) | -1.44 (inactive) and 0.329 (inactive) | -0.219 (inactive) and -0.51 (inactive) | 0.163 and -1.11 | -0.702 and -0.213 | -2.54 and -1.22 | -1.62 and -1.73 | -1.17 and -0.681
8 | C=CCN(CCCCC)C(=O)C(c1cccs1)N(C(=O)/C=C\C(=O)O)c1ccc(CCO)cc1 (centres undefined) | -0.909 and -0.947 | 0.162 (inactive) and 0.193 (inactive) | 0.0224 (inactive) and -0.188 (inactive) | 0.459 (inactive) and 0.597 (inactive) | -0.343 (inactive) and -0.244 (inactive) | -1.72 and -1.16 | -0.331 and -0.0021 | -2.38 and -1.69 | -1.96 and -1.51 | -0.975 and -0.587
9 | O=C1NC(=O)C2C1C=CC(C(O)c1ccc([N+](=O)[O-])cc1)N2Nc1ccc(Cl)cc1Cl (centres undefined) | 0.283 and 0.0563 | -0.311 (inactive) and -0.861 (inactive) | -1.48 (inactive) and -2.27 (inactive) | 0.812 (inactive) and 0.443 (inactive) | 0.479 (inactive) and -0.492 (inactive) | 0.404 and 0.519 | 0.0301 and 0.175 | 0.339 and 1.2 | 0.703 and 1.22 | -0.274 and -0.13
10 | CC(C)[Si]1(C(C)C)OCc2cc(CCCc3cc4c(c(CCc5ccccc5)n3)[Si](C(C)C)(C(C)C)OC4)nc(CCc3ccccc3)c21 | 0.0898 and 0.0154 | -0.871 (inactive) and 0.114 (inactive) | 0.0644 (inactive) | 0.731 (inactive) and 0.469 (inactive) | -0.315 (inactive) and 0.352 (inactive) | -0.59 and 0.473 | -0.0791 and 0.0442 | -0.473 and 0.21 | 0.0547 and 0.39 | 0.405 and 0.595
11 | COC(=O)C1=C(C)N(Cc2ccccc2)C2=C(C(C)=O)C[C@@](O)(C(=O)OC)C(=O)N2[C@@H]1c1ccccc1 | 0.491 and 0.0879 | -0.451 (inactive) and -1.18 (inactive) | -2.16 (inactive) | 3.35 (inactive) and 4.53 (inactive) | -0.711 (inactive) and -0.239 (inactive) | -0.192 and -0.271 | 0.0212 and -0.0136 | 1.39 and 0.336 | 1.69 and -0.0069 | 1.74 and 0.806
12 | CC(C)OC(=O)C=C1C[C@@H](c2cccc(C(F)(F)F)c2)O[C@@H](c2cccc(C(F)(F)F)c2)O1 | 0.0895 and -0.51 | -0.53 (inactive) and -2.72 (inactive) | -0.539 (inactive) and 0.216 (inactive) | -0.284 (inactive) and 0.379 (inactive) | -0.126 (inactive) and 1.11 (inactive) | 0.0863 and 0.0717 | -0.0313 and -0.2 | 0.704 and 2.6 | 1.17 and 0.366 | -0.0088 and -0.758
13 | CCOC(=O)C[C@H]1[C@H](OC(=O)c2ccccc2-c2ccccc2)[C@@H](NC(=O)Cc2ccc(OC)cc2)c2cc(OCCCO)ccc2N1C(=O)Cc1ccc(OC)cc1 | 0.18 and 0.0684 | -0.093 (inactive) and -0.267 (inactive) | 0.0825 (inactive) | 0.656 (inactive) and 0.671 (inactive) | -1.2 (inactive) and 0.454 (inactive) | 0.325 and -0.401 | 0.0082 and 0.109 | -0.0109 and -0.752 | 0.24 and 0.161 | 0.857 and -0.501
14 | C=CCN(C(=O)C(c1cccs1)N(C(=O)/C=C\C(=O)O)c1c(Cl)cccc1CO)c1ccc(OC)cc1 (centres undefined) | -0.57 and -0.644 | -0.266 (inactive) and 0.28 (inactive) | 0.894 (inactive) | -0.895 (inactive) and -0.346 (inactive) | -0.569 (inactive) and 0.595 (inactive) | -1.33 and -0.327 | -0.336 and -0.0209 | -2.86 and -0.746 | -1.96 and -2.42 | -1.64 and -0.676
15 | C=CCN(C(=O)C1N(CCOCCO)C(=O)C2C(C(=O)O)C3C=CC21O3)c1ccc(OC)cc1 (centres undefined) | -0.571 and -0.317 | -0.769 (inactive) and -0.89 (inactive) | 0.0762 (inactive) and 0.0838 (inactive) | 0.329 (inactive) and 0.463 (inactive) | 0.373 (inactive) and -0.121 (inactive) | -1.35 and -1.27 | -0.186 and -0.296 | -1.81 and -2.21 | -1.91 and -1.9 | -1.31 and -0.761
16 | CC(CO)N1C(=O)[C@@H]2C3C(=O)OCCC=C[C@H]3OC23C=CCN(Cc2ccccc2)C(=O)[C@@H]13 (some centres undefined) | -0.238 and -0.381 | -0.783 (inactive) and 0.124 (inactive) | 2.42 (inactive) and 0.328 (inactive) | 0.321 (inactive) and 0.195 (inactive) | -0.937 (inactive) and -0.56 (inactive) | -0.422 and -0.768 | -0.128 and -0.0762 | -0.773 and 0.447 | 1.55 and 1.17 | -0.525 and 0.901
17 | CO[C@@H]1COC(=O)[C@H](Cc2ccccc2)NC(=O)CC=C[C@@H](C)[C@H](OC)COC(=O)[C@@H](C)NC(=O)CC=C[C@H]1C | -0.21 and 0.189 | -0.656 (inactive) and -1.53 (inactive) | – | 0.345 (inactive) and -0.39 (inactive) | -0.95 (inactive) and -1.65 (inactive) | -0.0436 and -0.304 | -0.0986 and -0.319 | 1.37 and 0.668 | 0.671 and 0.335 | 2.07 and 1.98
18 | CC(CO)N1C(=O)[C@@H]2C3C(=O)OCCC=C[C@H]3OC23C=CCN(C(C)(C)C)C(=O)[C@@H]13 (some centres undefined) | -0.221 and 0.386 | 1.18 (inactive) and -0.0534 (inactive) | 1.02 (inactive) and 1.16 (inactive) | -0.0859 (inactive) and -0.903 (inactive) | -0.596 (inactive) and 0.158 (inactive) | -1.5 and -0.476 | -0.206 and 0.188 | -0.0147 and 0.756 | -0.0948 and 0.346 | 0.0735 and 0.915
19 | COC(=O)C1=C(C)N(Cc2ccccc2)[C@]23O[C@](C(=O)OC)(C(=O)N2[C@@H]1c1ccccc1)[C@H]1CCCC(=O)[C@H]13 | 0.04 and -0.0686 | -3.29 (inactive) and -2.24 (inactive) | -0.375 (inactive) and -1.01 (inactive) | 0.563 (inactive) and 2.64 (inactive) | -0.771 (inactive) and -0.693 (inactive) | 0.3 | 0.114 and -0.018 | 0.165 and 0.434 | 0.815 and 0.262 | 0.396 and 0.436
